# Pf growth 96h = P. falciparum growth inhibition at 96 hours. P. falciparum luciferase reporter growth, 96 h. Potency, µM (doses to about 28.7 µM), without a hit: top-dose activity change, negative = inhibition, usual class: inhibitors. hit rate 6.9% among 320,000. AID 504834; also: potency is read from the fitted curve at half-maximal effect; % is scaled to controls: 0 for no effect and ±100 for the full control effect
#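 Two-generation exposure (96 h) targets delayed-death phenotype. Reporter parasites carrying integrated firefly luciferase, in red cells at 2% hematocrit and 0.05% parasitemia final, kept at 37 C, 5% CO2; luminescence loss indicates inhibition.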
# Sm TGR block = inhibitors of Schistosoma mansoni thioredoxin glutathione reductase. AID 485364. purified TGR, DTNB reduction, TNB absorbance 405 nm. Potency, µM (highest dose often 114 µM), without a hit: top-dose activity change, negative = inhibition, most hits filed as inhibitors. Q962Y6. hit rate 3% among 360,000; also: potency is read from the fitted curve at half-maximal effect; % is scaled to controls: 0 for no effect and ±100 for the full control effect; nearly all actives have a fitted effect of over 60% in size
#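 First, TGR (20 nM dispensed) and NADPH were mixed with compound. Second, a 15 min room-temperature incubation followed. Third, further NADPH and then DTNB were added to start the reaction. Finally, TNB absorbance was monitored kinetically.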
# NS1 inh = influenza NS1 inhibition. Potency, µM (doses to about 46.1 µM), for inactives: top-dose activity, positive = more growth. hit rate 0.4% among 270,000. AID 2326; calls by dose curve; also: potency is read from the fitted curve at half-maximal effect; actives are rising curves; nearly all actives have a fitted effect of over 50% in size
#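 Recovery from NS1-induced slow growth read by OD600 in budding yeast switched to galactose assay medium (pH 6.0, -URA) at 1:100 dilution. Compound 23 nl per well; the matching strain lacking NS1 serves as control.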
# Cycloheximide cs = counter-screen hit for Shiga toxin inhibitors, cycloheximide | cell reporter, cycloheximide protein synthesis inhibition counterscreen | max response, % | hit rate 12% among 300,000 | AID 2314; in the data active = max response mostly above about 13%, no sharp cut-off; inactive = mostly below about 14%; also: read at 38.3 µM for the half of the compounds with a filed dose; 0% is about no effect
# Pf growth 48h = P. falciparum growth inhibition at 48 hours (one generation); hit rate 5.9% among 310,000; P. falciparum luciferase growth in erythrocytes, 48 h; Potency, µM (doses to about 28.7 µM), for the others: at the top dose activity change, negative = inhibition, most hits filed as inhibitors; also: potency is read from the fitted curve at half-maximal effect; % is scaled to controls: 0 for no effect and ±100 for the full control effect
#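 Read-out is firefly luciferase luminescence from an integrated reporter in P. falciparum, so falling signal marks reduced parasite growth. Infected erythrocytes were at 2% hematocrit and 0.1% parasitemia (final) in Albumax-supplemented RPMI 1640.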
# Shiga toxin inh = blocks Shiga toxin action in Vero cells; Vero cells, Shiga toxin protein synthesis inhibition reporter; inhibition, % at 38.7 µM; hit rate 9.2% among 290,000; AID 2315; in the data active = inhibition mostly above about 28%, no sharp cut-off; inactive = mostly below about 43%; also: 0% is about no effect
# The depositor's hits bear a star; ? = inconclusive; · = no result given; + = active, no number; [ ] = another dose, or the depositor's remark. Compounds with a hit are over-represented: about 21% of the library has one in this group of screens. Unless noted, calls follow the shape of the dose curve; as a rule, active = well fitted curve in the direction sought with a large enough effect; inconclusive = small, poorly fitted or top-dose-only effect, or another doubt; inactive = no such curve, though single readings can be large; an effect the other way counts as inactive or inconclusive.
SMILES,Pf growth 96h,Sm TGR block,NS1 inh,Cycloheximide cs,Pf growth 48h,Shiga toxin inh
CC(=O)Nc1ccc2c(c1)C(=O)N(c1ccc(C)cc1)C2=O,15.3%,5.8%,-2.6%,51.3*,·,+
CC(=O)c1ccc[n+](CC(=O)NC(C)c2ccccc2)c1 (stereo not drawn),?,-21.1%,0.4%,-6.5,20.8%,-10.2
CCCc1cc(-c2[nH]ncc2-c2ccc3c(c2)OCCCO3)c(O)cc1OC,·,32.3%,-69.2%,-1.9,3.7µM*,-32.5
Nc1nn(-c2ccccc2)nc1C(=O)OCc1ccccc1F,1.04µM*,2.7%,·,31.2*,17.2%,98.9
CCCCn1c(=O)c(-[n+]2ccccc2)c([O-])c2ccccc21,-5.2%,2.2%,-0.3%,0.7,·,-8.8
CCOC(=O)CC(NS(=O)(=O)c1ccc2[nH]cc(C(=O)O)c(=O)c2c1)c1ccc(OCC)c(OC)c1 (stereo not drawn),-11.3%,-1.5%,-10.1%,-1.5,11.5%,-1.7
O=C(N/N=C/c1ccc(N2CCOCC2)o1)c1cccc([N+](=O)[O-])c1,12.8%,11.2µM*,?,0.8,10.5%,13.2
Cc1cccc(N(C)C(=O)c2cc3cc4ccc(C)cc4nc3o2)c1,12.6%,2.1%,-55.1%,38.6*,-18.1%,+
CCCCNC(=O)CSc1nc2ccsc2c(=O)n1C1CCN(C(=O)OCC)CC1,2.08µM*,5.1%,-2.5%,-3.2,?,-26.2
CS(=O)(=O)N1CCN(c2ccc(NC(=S)NC(=O)c3cccs3)cc2)CC1,-15.8%,-12.5%,3.5%,16.1*,25.8%,17.0
COc1ccc(CNS(=O)(=O)c2ccc(F)c(C(=O)Nc3ccccc3OC)c2)cc1,2.33µM*,1.9%,·,-3.9,-5.9%,-10.6
COc1ccc(C2/C=C\CN(C(=O)C3CCCCC3)C(Cc3ccccc3)C(=O)N2Cc2ccc(F)cc2)cc1 (stereo not drawn),·,·,·,22.6,·,16.4
COc1cccc2cc(-c3n[nH]c(=S)n3C)oc12,42.9%,0.2%,·,-1.6,?,10.6
CC(=O)c1cccc(NC(=O)c2ccc(N(C)S(=O)(=O)c3ccc(C)cc3)cc2)c1,8.28µM*,3.7%,14.2%,-1.7,?,-22.0
Cc1ccc(-c2cc(C3C4C=CCCC4(C)C(=O)N3Cc3ccccc3)ccc2F)cc1 (stereo not drawn),·,·,·,9.6,·,-1.8
Cc1c(NC(=O)c2cc([N+](=O)[O-])ccc2N2CCOCC2)cccc1-c1nc2ccccc2o1,·,12.4%,·,·,·,·
COc1ccc(/C=C2\COc3ccccc3C2=O)c(OC)c1,9.28µM*,-26.6%,-30.7%,43.3*,?,71.1*
O=C(CCn1c(=O)c2sccc2n(CC(=O)OCc2ccccc2)c1=O)NCc1ccccc1,·,-13.1%,-1.4%,-3.3,15.8%,-6.1
Cc1ccc(-c2noc(C3CCN(C(=O)Nc4ccc(C#N)cc4)CC3)n2)o1,18.1%,-2.5%,-18.5%,-1.8,?,-3.5
Cc1cc(-n2c(SCC(=O)Nc3ccc(Br)cc3)nc3n[nH]c(C)c3c2=N)ccc1Cl,43.8%,-4.2%,-2.4%,0.9,?,-3.6
CC(=O)Nc1nonc1-c1nnc(SCC(=O)Nc2ccccc2Cl)n1C,·,2.1%,·,·,·,·
c1ccc(Sc2ncnc3c2oc2ccccc23)cc1,29.8%,10.6%,-5.6%,32.8*,104.6%,80.7*
COc1ccccc1NC(=O)CC1CCCC1,13.1%,-10.5%,-5.4%,-3.7,10.0%,22.0
CCCC(=O)c1ccc(N2CCCC2)c(F)c1,0.8%,?,1.9%,36.9*,201.6%,76.1*
Cc1ccc(NS(=O)(=O)c2c(C)[nH]c(C)c2C(=O)N2CCCCC2)c(Cl)c1,1.1%,-17.3%,-4.2%,-6.5,1.3%,-3.9
SMILES,Pf growth 96h,Sm TGR block,NS1 inh,Cycloheximide cs,Pf growth 48h,Shiga toxin inh
Cc1cccc(OCCSc2nc3ccccc3n2CC(=O)N2CCOCC2)c1C,·,0.1%,·,·,·,·
Oc1ccc(Cl)cc1-c1cc(C(F)(F)C(F)F)nc(-c2ccccc2)n1,·,-0.8%,-0.8%,5.4,1.31µM*,-10.1
Cc1ccc(-c2nnn(CC(=O)N(Cc3ccc(F)cc3)C(C(=O)NC3CCCC3)c3ccncc3)n2)o1 (stereo not drawn),-29.2%,?,-18.4%,-1.2,?,-5.0
Cc1cc(OCC(=O)OCC(=O)NC2CCCCC2C)ccc1Cl (stereo not drawn),-18.2%,-12.5%,·,·,-27.3%,·
COc1ccc(NC(=O)Cn2nnc(-c3nc(-c4ccncc4)no3)c2N)cc1OC,·,-2.5%,·,·,·,·
O=[N+]([O-])c1ccc(CSc2ccc(-c3ccccn3)nn2)cc1,-98.4%,7.6%,3.2%,-1.0,3.4%,19.7
COc1ccc(CNC(=O)C(c2ccco2)N(Cc2cccs2)C(=O)Cc2cccs2)cc1 (stereo not drawn),?,?,-13.4%,1.7,?,-2.1
CCN(c1ccccc1)S(=O)(=O)c1cccc(C(=O)NCCN2CCOCC2)c1,?,4.0%,·,·,0.0%,·
c1ccc(-n2ncc3c(NCCCN4CCOCC4)ncnc32)cc1,?,-0.4%,1.5%,34.3*,91.0%,148.3*
Cc1cccc(NC(=S)NNC(=O)c2cccc([N+](=O)[O-])c2)c1,?,-0.2%,-3.8%,19.3*,64.2%,50.4*
O=C(CCCN1C(=O)/C(=C\c2cccs2)SC1=S)Nc1cccc(C(=O)O)c1,-24.9%,2.5%,·,-2.5,-19.6%,32.2
COc1ccc(NC(=O)CN2C(=O)N(C)Cc3ccccc32)c(C)c1,14.7µM*,8.9%,·,-1.0,5.0%[5.75 µM],-5.1
C=CCc1ccccc1OCC(O)CNC (stereo not drawn),1.17µM*,25.1µM*,-0.8%,-3.2,·,21.7
c1ccc(C2(Cn3ccc4ccccc43)OCCO2)cc1,?,2.3%,-9.7%,-2.0,13.1µM*,-3.7
Cc1cc(OC(=O)c2ccc(C)c(C)c2)c([N+](=O)[O-])c(=O)[nH]1,-7.7%,-4.1%,-17.6%,-2.0,5.0%,1.0
CCOc1cccc(C(=O)NC(=S)Nc2ccc(N3CCN(CC)CC3)cc2)c1,?,·,4.6%,0.4,?,50.8
Cc1ccc(SCC(=O)Nc2ccc(S(=O)(=O)Nc3ncccn3)cc2)cc1,56.4%,2.9%,0.8%,2.7,52.8%,-1.9
Cn1cnnc1SCC(=O)NC1CCCCC1,-21.2%,?,·,0.1,14.4%,-5.7
COc1cccc(NC(=O)c2csc3c2CCCC3)c1,8.9%,·,-34.9%,40.4*,52.2%,104.1*
Cc1ccc(NC(=O)CCSc2nnc(C)s2)cc1,-0.8%,1.8%,2.5%,8.4,15.3%,20.7
COc1cccc(Nc2nnc(SCC(=O)N(CC(C)C)CC(C)C)s2)c1,1.31µM*,2.8%,4.0%,-3.9,?,-4.9
O=C(CN1C(=O)c2ccccc2C1=O)Oc1ccc(F)cc1,-13.3%,6.6%,-6.6%,-0.8,32.1%,-1.8
CSc1ccccc1NC(=O)C1CC(c2c(F)cccc2Cl)=NO1 (stereo not drawn),-53.7%,-25.6%,-1.0%,30.1*,41.0%,41.9*
O=C(O)CN1C(=O)/C(=C\c2cccc(OCc3ccc(Cl)cc3Cl)c2)SC1=S,?,-24.6%,?,22.4*,52.5%,67.6*
O=C(OCC(=O)c1ccccc1Br)c1ccncc1,12.5%,0.1%,·,24.2*,?,62.6*

# Assay outcomes deposited in PubChem BioAssay by National Center for Advancing Translational Sciences (NCATS).
